Sampled rows, rich in hits. Any-hit rate of the full collection: about 5.5%.
VP16 counter – VP16 counterscreen qHTS for inhibitors of ROR gamma transcriptional activity; Drosophila S2 Gal4-VP16 UAS-luciferase, luminescence, 20 h; Potency, µM (series often up to 53.6 µM), for inactives: top-dose activity, negative = inhibition, actives largely listed as inhibitors; actives 3.5% (n = 310,000); AID 2546, 2010;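 note: Gal4-VP16 expression switched on by copper sulfate through the metallothionein promoter; % is set by controls: 0 for no effect and ±100 for the full control effect; nearly all actives have a fitted effect of over 50% in size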
Mito fusion act – qHTS Assay for Small Molecule Inhibitors of Mitochondrial Division or Activators of Mitochondrial Fusion. Potency, µM (series often up to 46.1 µM), inactives show at the top dose growth rescue (activation), most hits filed as activators. actives 0.23% (n = 320,000). S. cerevisiae fusion-defective mutant growth rescue, CellTiterGlo 48 h. AID 485298, 2010; note: % of control where 0% means no effect; nearly all actives have a fitted effect of over 45% in size
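Growth-rescue viability read-out: after 48 h at the non-permissive 37C in glycerol/ethanol YPEG, yeast mitochondrial fusion mutants are measured by CellTiterGlo luminescence; compounds (23 nl pinned per well) restoring growth score as division inhibitors or fusion activators.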
uPA surface inh – qHTS for Inhibitors of Cell Surface uPA Generation. actives 0.31% (n = 330,000). cell surface uPA generation assay, qHTS. Potency, µM (highest dose often 38.3 µM), inactives show at the highest dose activity change, negative = inhibition, actives largely listed as inhibitors; active = well fitted inhibition curve with a large enough effect; inconclusive = small, poorly fitted or top-dose-only effect; inactive = no such curve, though single readings can be large or run the other way; tested in mouse RAW 264.7 cells; note: % is set by controls: 0 for no effect and ±100 for the full control effect; nearly all actives have a fitted effect of over 55% in size
Chronic BCR inh – qHTS Assay to Find Inhibitors of Chronic Active B-Cell Receptor Signaling; ABC-DLBCL IkBa-CBG/CBR reporter, luminescence ratio, 4 h; Potency, µM (series often up to 46.1 µM), for inactives: at the highest dose activity change, negative = inhibition, hits mostly inhibitors; actives 0.05% (n = 340,000); active = well fitted inhibition curve with a large enough effect in the signal ratio, with a control signal flat, not every such curve was filed as active; inconclusive = small, poorly fitted or top-dose-only effect, or effect the other way, or a change in a side signal; the % refers to the signal ratio;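 note: plate controls were basal doxycycline-induced cells for no effect and cells given 10 µM MG132 for full effect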
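TMD8 ABC-DLBCL cells carrying doxycycline-inducible green luciferase fused to IkappaBalpha plus unfused red luciferase were exposed to compounds (up to 46 uM) for 4 hrs at 37C. Activity came from the overlap-corrected green/red luminescence ratio.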
Integrin act MD – qHTS for Activators of Integrin-Mediated Alleviation for Muscular Dystrophy | actives 0.064% (n = 350,000) | alpha7betagal myoblasts, beta-gal FDG fluorescence, 48 h | AID 624291, 2012 | Potency, µM (highest dose often 38.3 µM), inactives show at the top dose activation, hits mostly activators;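 note: 100% = response of the positive control SU9516; nearly all actives have a fitted effect of over 60% in size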
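alpha7betagal+/- myoblasts (passage 13, 250/well) treated 48 h at 37C with compounds at 1:260 dilution of DMSO stock. Lysed, then beta-galactosidase activity read as FDG fluorescence (ex 480/em 540) after 30 min, with pre-read for autofluorescence.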
RORgamma inh – qHTS for inhibitors of ROR gamma transcriptional activity | actives 5.4% (n = 310,000) | Potency, µM (top dose mostly 53.6 µM), inactives show at the highest dose activity change, negative = inhibition, usual class: inhibitors | Drosophila S2 Gal4-RORgamma UAS-luciferase reporter, 20 h | Nuclear receptor ROR-gamma (Mus musculus), P51450 | AID 2551, 2010; note: % is set by controls: 0 for no effect and ±100 for the full control effect; nearly all actives have a fitted effect of over 60% in size
Target sequence (P51450 whole entry, looked up, the tested form may be a part): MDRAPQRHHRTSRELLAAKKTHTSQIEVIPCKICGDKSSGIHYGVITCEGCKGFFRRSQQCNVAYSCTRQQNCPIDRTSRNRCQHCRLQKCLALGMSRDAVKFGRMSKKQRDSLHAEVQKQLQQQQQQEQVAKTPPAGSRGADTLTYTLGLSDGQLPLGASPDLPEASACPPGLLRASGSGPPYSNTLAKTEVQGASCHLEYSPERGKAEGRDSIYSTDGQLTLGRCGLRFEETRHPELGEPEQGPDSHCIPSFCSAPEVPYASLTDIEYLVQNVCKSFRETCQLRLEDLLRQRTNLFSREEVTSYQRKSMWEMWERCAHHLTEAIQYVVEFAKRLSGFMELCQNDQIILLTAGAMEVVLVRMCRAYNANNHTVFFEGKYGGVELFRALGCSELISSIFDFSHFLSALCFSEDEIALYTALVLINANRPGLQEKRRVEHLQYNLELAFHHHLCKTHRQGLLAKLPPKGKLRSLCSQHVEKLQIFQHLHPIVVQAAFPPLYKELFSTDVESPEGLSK
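Drosophila Schneider cells stably carrying a metallothionein-driven Gal4 DBD–ROR gamma fusion and a UAS-Photinus luciferase reporter were exposed to compound for 1 hr, then induced with copper sulfate (700 uM final) for 20 hr at ambient temperature before luminescence reading.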
* = called active by the depositor; ? = inconclusive; / = no result given; [ ] = remark or other dose. Unless noted, calls come from the whole dose curve; as a rule, active = well fitted curve in the direction sought with a large enough effect; inconclusive = small, poorly fitted or top-dose-only effect, or another doubt; inactive = no such curve, though single readings can be large; an effect the other way counts as inactive or inconclusive. Potency is the fitted concentration of half-maximal effect.

SMILES	VP16 counter	Mito fusion act	uPA surface inh	Chronic BCR inh	Integrin act MD	RORgamma inh
O=C(CC1NCCN(Cc2ccccc2)C1=O)Nc1ccccc1 (centres undefined)	23%	-3%	-1%	0%	6%	29%
COc1ccc(-c2nc(CSCC(=O)NCc3ccc4c(c3)OCO4)c(C)o2)cc1	13µM*	1%	4%	0%	3%	13µM*
c1csc(-c2ccc3ccccc3n2)c1	18%	1%	-2%	0%	10%	-8%
Cc1cccc(OCC(=O)NCC(=O)N/N=C/c2cc(Br)cc(Br)c2O)c1	6.3µM*	-1%	4%	-1%	-28%	2µM*
CN(C)c1ccc(CNc2nc3ccccc3s2)cc1	7.9µM*	-6%	/	?	/	5µM*
O=C(Nc1cccnc1)c1ccc(-c2ccccc2)cc1	2%	-7%	-18%	?	23%	22%
O=C(Nc1ccc(-c2nc3ccccc3[nH]2)cc1)C1CCCO1 (centres undefined)	7.1µM*	-21%	?	?	-9%	1%
COc1ccc(/C=C2\SC(=S)N(CCCC(=O)NNC(=O)c3ccccc3O)C2=O)cc1	1.6µM*	-5%	-3%	?	17%	0.71µM*
COc1ccc(CC(=O)Nc2ccc(S(=O)(=O)N3CCC(C)CC3)cc2)c(OC)c1	/	20%	-13%	1%	-7%	/
COc1ccc(C)cc1C1=Nc2ccccc2C1(C)C	?	10%	4%	-1%	-4%	13µM*
O=C(COc1cccc(Br)c1)Nc1ccc(N2CCOCC2)cc1N1CCOCC1	/	-5%	2%	?	-6%	/
CN(Cc1ccccc1)C(=O)c1[nH]cnc1C(=O)NCC(=O)OCc1ccccc1	-30%	1%	-3%	0%	-6%	11µM*
O=C1Nc2ccc(Br)cc2/C1=C/C(=O)c1ccc2c(c1)OCO2	?	-15%	?	?	-63%	11µM*
CC(C)Cn1c2c(c(O)c(C(=O)Nc3ncccc3O)c1=O)CCCC2	14µM*	23%	-7%	?	-35%	?
CC(=N\NC(=O)c1ccc([N+](=O)[O-])cc1)/C(=N/O)C(=O)Nc1ccccc1	6.3µM*	2%	0%	6%	0%	4µM*
CCOc1ccc(C(=O)NC(=S)Nc2ccccc2OC)cc1[N+](=O)[O-]	?	-3%	1%	?	-6%	7.1µM*
C=CCN1C(=O)c2ccc(C(=O)N(CC)CC(=O)Nc3cc(Cl)ccc3C)cc2C1=O	/	3%	-2%	10%	14%	/
Cc1ccc(CC(=O)NCc2ccc(F)cc2)cc1	-21%	1%	-8%	?	-21%	19%
Cc1ccc(CSc2nnc(SCC(=O)N/N=C/C=C/c3ccccc3[N+](=O)[O-])s2)cc1	?	0%	-6%	-5%	-36%	11µM*
CCc1ccc(OCC(=O)Nc2ncn[nH]2)cc1	?	9%	2%	-1%	1%	-19%
COc1cc(-c2n[nH]c(=S)n2-c2ccccc2C(F)(F)F)cc(OC)c1OC	-8%	7%	1%	?	10%	?
O=[N+]([O-])c1cccc(-c2ccc(/C=N/Nc3nc(N4CCCCC4)nc(N4CCCCC4)n3)o2)c1	-6%	-11%	-3%	3%	30%	10µM*
C1=C(c2ccc(-c3ccccc3)cc2)Nc2ncnn2C1c1ccco1 (centres undefined)	?	0%	-8%	?	-34%	11µM*
CCOc1cc(NC(=S)Nc2cccc(OC)c2)c(OCC)cc1NC(=O)C1CC1	?	-6%	6%	0%	-53%	7.1µM*
CCc1ccc(NC(=O)CCn2c(-c3ccc(OC)cc3)cc(C(C)=O)c2C)cc1	/	/	/	-3%	/	/
SMILES	VP16 counter	Mito fusion act	uPA surface inh	Chronic BCR inh	Integrin act MD	RORgamma inh
CCOc1ccccc1NC(=S)N1CCN(c2ccccc2F)CC1	14µM*	-8%	1%	-3%	-15%	?
O=S(=O)(c1ccccc1)N1CCC[C@@]2(CCN(Cc3ccccc3)C2)C1	-13%	/	/	/	/	3%
O=C1c2c(O)ccc([N+](=O)[O-])c2C(=O)c2c([N+](=O)[O-])ccc(O)c21	11µM*	/	/	/	/	6.3µM*
COc1cccc(NC(=S)NCc2ccncc2)c1	-10%	-2%	5%	-2%	2%	1%
CC(Oc1ccccc1)C(=O)Nc1ccc(C(N)=O)cc1 (centres undefined)	-5%	4%	/	3%	7%[7.66 µM]	1%
Nc1c(Cl)ncnc1N/N=C/c1ccc(O)cc1	13µM*	-2%	?	9%	27%	10µM*
Clc1ccc2c(N/N=C/c3ccc(Br)cc3)ccnc2c1	7.1µM*	-40%	-4%	?	-56%	6.3µM*
CC(NC(=S)Nc1ccc(OC(F)F)cc1OC(F)F)C(C)(C)C (centres undefined)	16µM*	8%	10%	5%	?	7.9µM*
O=C(Nc1nnc2n1CCS2)c1ccc(Br)o1	7.1µM*	-10%	5%	1%	3%	3.5µM*
Fc1ccc(NC(=S)N2CCCC2)cc1Cl	-10%	-2%	-6%	?	12%	?
CCCCn1c(N)c(N(CCC(C)C)C(=O)C2CC(=O)N(c3ccc(OC)cc3OC)C2)c(=O)[nH]c1=O (centres undefined)	/	1%	7%	3%	-1%	/
COc1cc(C2C3=C(Nc4nc(N)[nH]c(=O)c42)c2ccccc2C3=O)ccc1O (centres undefined)	5%	-5%	1%	16%	1%	17%
O=C(Nc1ccccc1)N1CC[C@@]2(CCCN(C(=O)c3ccncc3)C2)C1	-6%	/	/	/	/	-1%
O=C(CCCl)N(Cc1nc2ccccc2c(=O)[nH]1)Cc1cccs1	-7%	-5%	-2%	2%	0%	11µM*
O=C(c1ccc2oc(CCc3ccccc3)nc2c1)N1CCC(O)CC1	-1%	-1%	-4%	5%	9%	-17%
S=C(Nc1ccc(Cl)cc1)Nc1ccc2c(c1)OCCO2	?	-15%	?	2%	6%	?
Cc1ccc(NC(=S)N(CCN(C)C)C(C)c2ccco2)c(C)c1 (centres undefined)	2%	-7%	-1%	0%	16%	-37%
Cc1nn(-c2cc(C)c3ccccc3n2)c2c1C1C(C2)C1(C)C (centres undefined)	18µM*	7%	13%	-11%	-20%	0.71µM*
C=CCNC(=S)N/N=C(\C)c1cccnc1	20µM*	-12%	-19%	?	-5%	3.2µM*

Source: PubChem (National Center for Advancing Translational Sciences (NCATS))
